# Measurements reported in the supplement of paper PMC6555819.
# Legend:
# Assay in all cases: PBM binding z-score (relative to random genomic background probes); higher = stronger binding; sequences stand for … in GC…GCGATTGACAGCGTAGAATGAAGG
# [1] = system: FXR:RXRa (NR concentration 270 nM, RXRa partner concentration 90 nM)
# How it was run: (§1)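 Binding buffer was PBS pH 7.4 with 2% milk, 0.02% Triton X-100, 1 mM DTT, 0.2 mg/mL BSA and 0.4 mg/ml salmon testes DNA. In it, ligand-free nuclear receptor dimers were incubated 1 h on custom Agilent 4×180K protein-binding microarrays carrying double-stranded probes. Antibodies against each partner (one per run) detected binding, and z-scores were calculated against random background probes after regression normalization of scanned fluorescence.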
# [2] = system: LXRa:RXRa (NR concentration 270 nM, RXRa partner concentration 90 nM)
# How it was run: as §1
# [3] = system: LXRa homodimer (NR concentration 270 nM)
# How it was run: as §1
# [4] = system: LXRb:RXRa (NR concentration 270 nM, RXRa partner concentration 90 nM)
# How it was run: as §1
# [5] = system: LXRb homodimer (NR concentration 270 nM)
# How it was run: as §1
# [6] = system: PPARa:RXRa (NR concentration 270 nM, RXRa partner concentration 90 nM)
# How it was run: as §1
# [7] = system: PPARg:RXRa (NR concentration 180 nM, RXRa partner concentration 90 nM)
# How it was run: as §1
# [8] = system: PPARg:RXRa 270nM:90nM, anti-RXR (NR concentration 270 nM, RXRa partner concentration 90 nM)
# How it was run: as §1
# [9] = system: PPARg:RXRa 30nM:10nM, anti-RXR (NR concentration 30 nM, RXRa partner concentration 10 nM)
# How it was run: as §1
# [10] = system: PPARg:RXRa 90nM:30nM, anti-RXR (NR concentration 90 nM, RXRa partner concentration 30 nM)
# How it was run: as §1
# [11] = system: PPARg:RXRa DBDmut IVT, anti-RXR (DBD mutation: RXRa K156A/R161A, NR concentration 270 nM, RXRa partner concentration 90 nM)
# How it was run: as §1
# [12] = system: PPARg:RXRa IVT, anti-PPARg (NR concentration 270 nM, RXRa partner concentration 90 nM)
# How it was run: as §1
# [13] = system: PPARg DBDmut:RXRa IVT, anti-PPARg (DBD mutation: PPARg1 K132A/R137A, NR concentration 270 nM, RXRa partner concentration 90 nM)
# How it was run: as §1
# [14] = system: PPARg DBDmut IVT, anti-PPARg (DBD mutation: PPARg1 K132A/R137A, NR concentration 270 nM)
# How it was run: as §1
# [15] = system: PPARg homodimer (NR concentration 180 nM)
# How it was run: as §1
# [16] = system: PXR:RXRa (NR concentration 270 nM, RXRa partner concentration 90 nM)
# How it was run: as §1
# [17] = system: PXR homodimer (NR concentration 270 nM)
# How it was run: as §1
# [18] = system: RARa:RXR (NR concentration 270 nM, RXRa partner concentration 90 nM)
# How it was run: as §1
# [19] = system: RARa homodimer (NR concentration 270 nM)
# How it was run: as §1
# [20] = system: RARb:RXRa (NR concentration 270 nM, RXRa partner concentration 90 nM)
# How it was run: as §1
Sequence,PBM binding z-score [1],PBM binding z-score [2],PBM binding z-score [3],PBM binding z-score [4],PBM binding z-score [5],PBM binding z-score [6],PBM binding z-score [7],PBM binding z-score [8],PBM binding z-score [9],PBM binding z-score [10],PBM binding z-score [11],PBM binding z-score [12],PBM binding z-score [13],PBM binding z-score [14],PBM binding z-score [15],PBM binding z-score [16],PBM binding z-score [17],PBM binding z-score [18],PBM binding z-score [19],PBM binding z-score [20]
ATCGAAAGGTCGAAGGTGAGTTTACCCACCCGAA,4.75,3.73,0.479,2.89,0.226,4.78,4.38,4.6,2.08,3.81,0.357,2.21,0.513,0.511,1.48,4.03,1.02,4.05,0.0951,3.85
GCGATTGGGGCATCAGCAGGTTACCATAACTTAA,0.0293,-0.187,-0.243,1.24,-0.0268,0.814,0.255,-0.0261,-0.258,-0.582,1.79,0.996,-0.746,-0.408,0.245,0.113,-0.0157,0.281,-0.368,0.823
GGAACGAGGGCATCCGAGTTGATAGCATGGCGAT,1.24,0.897,-0.543,-0.129,-0.874,1.53,1.15,0.688,-0.271,-0.0258,2.9,2.23,-0.317,-0.705,-0.0747,3.67,0.048,0.949,-0.37,1.78
CATACAGGGTCAGCTACGCCAGAGTAGGGACGGC,4.39,3.1,0.0565,2.3,0.562,4.28,3.26,3.22,0.875,2.03,1.11,2.35,0.652,1.25,1.54,2.22,-0.0173,3.27,0.771,3.99
TCATATAGGTAAAAGGTGATAGTCGGTGTGGTAA,1.41,1.28,0.217,1.35,0.351,4.6,8.06,7.95,8.2,8.56,5.2,4.18,1.26,1.38,1.66,0.875,0.988,1.84,1.85,1.17
TCTAGCAGGCTAGAGGGTCACTCAAGAGGTACGG,1.01,0.938,-0.529,0.868,-1.08,2.4,1.05,2,1.9,1.98,0.497,0.41,-0.174,-0.574,0.731,1.48,-0.354,2.02,-0.017,1.93
TCTTGTAGATCAATAGAGGATAAGAAAGTGCGCT,0.574,0.33,-0.0873,-0.13,-0.142,0.415,0.389,1.46,2.75,2.25,1.63,0.366,0.6,1.05,0.615,0.475,0.185,0.654,0.232,0.029
AGAATGAGGTTATACGTAGATCACGGAAGAAAGT,2.18,2.11,0.266,1.61,-0.128,3.03,1.91,2.03,0.729,1.42,4.13,2.15,1.62,1.21,0.376,1.19,0.48,1.72,0.335,1.53
CCAATTAGTTGACCATAAGGGCAACCGAAGCTCG,0.987,0.336,0.562,0.314,0.402,0.626,0.453,0.425,-0.327,0.254,0.617,0.411,0.198,0.147,1.75,0.497,0.892,0.865,1.38,1.67
CATACAGGGTCAGCGAGGCCAGAGTAGGGACGGC,5.13,3.36,-0.392,2.27,-0.0459,5,4.21,3.65,0.828,2.12,0.932,2.99,0.657,0.403,1.75,3.02,0.862,3.03,0.389,4.24
TCTTGTAGATCAGCAGGTTAATAAAGCTGGCCAA,0.186,0.321,-0.0562,0.223,-0.339,0.462,-0.26,1.38,2.55,1.7,1.69,0.368,0.134,0.645,-0.332,0.185,-0.721,0.556,0.0648,0.000915
ATTCAAAGTTCACTAGGTAACGTAAGATTCAGCT,4.73,5.45,4.42,3.08,1.71,4.44,5.64,5.28,2.03,4.25,2.64,4.4,1.68,2.19,2.66,3.71,3.03,2.9,2.06,4.61
AGTCAAAGTTCATCTAGGCAACGTAAGATATGCT,6.17,6.15,4.67,3.78,1.77,4.92,6.47,6.11,3.4,5.44,0.192,3.08,1.23,0.857,2.59,5.11,4.94,3.62,0.925,5.1
AGAATGAGGTTACGAAAGATCAGGGAAACGCTTG,2.59,4.99,-0.188,2.46,-0.578,3.68,2.95,2.84,1.04,2.02,4.25,3.64,0.808,0.386,0.0598,1.44,-0.57,2.32,-0.313,2.21
